The source made the active and inactive calls. Rule for the calls: active = hit-call score of the fitted dose curve at least 0.9, where 1 is the maximum; inactive = score below 0.9.

The first test is described as follows: ATG_PPRE_CIS: Attagene CIS-FACTORIAL HepG2 Assay for human Peroxisome Proliferator-activated Response Element (PPRE) (AID 2282958). The note with it: HepG2 PPRE cis-element reporter, Attagene transcription factor profiling; actives raise or lower the signal. An outline of the steps:
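PPRE activity in HepG2: transient cis-reporter transfection, 24 h compound incubation, reporter mRNA by RT-PCR and CE fluorescence; gain/loss fitted against DMSO.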
Take `[Cl][Nd]([Cl])[Cl]`: the result was inactive. As usually defined, the AC50 is the midpoint of the concentration-response curve, whichever way the signal moves. As to `CC/C=C\C/C=C\C/C=C\CCCCCCCC(=O)O`, the concentration at half-maximal activity (AC50) was 40.1 µM (active).

Turning to `CCOC(=O)CC`, the outcome was inactive.

As for `CC(=O)Oc1ccc(C(C)=O)cc1`, the call was inactive. On the same count and under the same terms, under `C=C(C)C(=O)OCC(C)C` stands “inactive”.

With `O=C(Nc1ccccc1)c1ccccc1O`, the half-maximal activity concentration (AC50) is 100 µM (active).

`CC(C)c1ccc(C#N)cc1`: the compound was classed as inactive. Same read-out and setting: with `COc1cc(C)ccc1C(C)C` the entry was “inactive”; with `Cc1cccc(N)n1`, “inactive”; with `O=S(=O)(O)CC(O)CCl` (configuration not stated), “inactive”.

Take `[Cl][Bi]([Cl])([c]1ccccc1)([c]1ccccc1)[c]1ccccc1`: the compound was classed as inactive. The same measure, in the same setting: under `O=c1c2ccccc2nnn1CCl` stands “inactive”. As for `CN(C)c1ccc(N=Nc2ccccc2C(=O)O)cc1`, the AC50 is 17.8 µM (active). Turning to `S=C(NC1CCCCC1)NC1CCCCC1`, the compound was called inactive. Same read-out and setting: with `COc1cc(NC(=O)CC(C)=O)c(OC)cc1Cl` the entry was “inactive”; with `O=C(/C=C/C=C/c1ccc2c(c1)OCO2)N1CCCCC1`, “inactive”; with `CCN(CCO)c1cccc(C)c1`, “inactive”.

Consider `C=C[Si](OC(C)=O)(OC(C)=O)OC(C)=O`, for which the compound was classed as inactive. Consider `CCCC(=O)OCc1ccccc1`, for which the outcome was inactive. On to `O=C(Cl)c1cc(C(=O)Cl)cc(C(=O)Cl)c1`, for which the AC50 was 100 µM (active). Regarding `CC(=O)OCC(C)OC(C)=O` (configuration not stated), the outcome was inactive.

Regarding `Nc1cccc(C(F)(F)F)c1`, the compound was classed as inactive. On the same count and under the same terms, with `Cc1cc(C)c(C)cc1C` the entry was “inactive”. The same measure, in the same setting: with `Cc1cc(C)c(C)c(C)c1` the entry was “inactive”; with `CC(C)CC(O)Cc1ccccc1` (configuration not stated), “inactive”. On the same count and under the same terms, under `C=C(C)C(=O)OCCOc1ccccc1` stands “inactive”; under `CCCOCCOCCOCCO`, “inactive”.

The nature of another test: ATG_RORE_CIS: Attagene CIS-FACTORIAL HepG2 Assay for human RAR-related Orphan Receptor Element (RORE) (AID 2282959). The following applies: HepG2 Attagene cis-factorial RORE reporter, mRNA; actives raise or lower the signal. In short, it runs like this:
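A 24-hour exposure of transfected HepG2 hepatoma cells precedes RNA isolation and reporter RT-PCR. Labeled products are digested with HpaI and resolved by capillary electrophoresis, with gain or loss of signal scored relative to DMSO.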
On to `[Cl][Nd]([Cl])[Cl]`, for which the outcome was inactive. For the compound `CC/C=C\C/C=C\C/C=C\CCCCCCCC(=O)O`, the half-maximal activity concentration (AC50) is 48.7 µM (active). Take `Nc1ccc(-c2ccc(F)cc2)cc1`: the compound was classed as inactive. Turning to `C=C(C)C(=O)OCC(C)C`, the compound was called inactive. On the same count and under the same terms, with `O=C(Nc1ccccc1)c1ccccc1O` the entry was “inactive”; with `CC(C)c1ccc(C#N)cc1`, “inactive”; with `O=C1OC(=O)c2cc(Oc3ccc4c(c3)C(=O)OC4=O)ccc21`, “inactive”. Still for that read-out and setting: under `Cc1cccc(N)n1` stands “inactive”. `c1cc(N(CC2CO2)CC2CO2)ccc1OCC1CO1` (configuration not stated): the concentration at half-maximal activity (AC50) was 80.6 µM (active). Take `CCCCC(CC)CCC(CC(C)C)OS(=O)(=O)O` (configuration not stated): the compound was called inactive. Same read-out and setting: with `[Cl][Bi]([Cl])([c]1ccccc1)([c]1ccccc1)[c]1ccccc1` the entry was “inactive”. With `O=C(O)C(c1ccc(Cl)cc1)c1ccc(Cl)cc1`, the compound was classed as inactive. Still for that read-out and setting: with `O=c1c2ccccc2nnn1CCl` the entry was “inactive”. On to `CN(C)c1ccc(N=Nc2ccccc2C(=O)O)cc1`, for which the compound was classed as inactive.

Take `S=C(NC1CCCCC1)NC1CCCCC1`: the outcome was inactive. On the same count and under the same terms, under `COc1cc(NC(=O)CC(C)=O)c(OC)cc1Cl` stands “inactive”; under `O=C(/C=C/C=C/c1ccc2c(c1)OCO2)N1CCCCC1`, “inactive”.

For the compound `CC(C)COC(=O)C=Cc1ccccc1`, the compound was called inactive. For `CCN(CCO)c1cccc(C)c1`, the compound was called inactive. With `C=C[Si](OC(C)=O)(OC(C)=O)OC(C)=O`, the compound was called inactive.

Consider `CCCC(=O)OCc1ccccc1`, for which the compound was called inactive. Same read-out and setting: with `CC(=O)OCC(C)OC(C)=O` (configuration not stated) the entry was “inactive”. On the same count and under the same terms, under `Cc1cc(=O)n(-c2ccccc2)n1C` stands “inactive”; under `Cc1ccc(N/N=c2\c(=O)cc/c(=N/Nc3ccc(S(=O)(=O)O)cc3)c2=O)c(C)c1`, “inactive”.

For `Cc1cc(C)c(C)cc1C`, the compound was classed as inactive. `CCC(Cc1ccccc1)(C(=O)c1ccc(N2CCOCC2)cc1)N(C)C` (configuration not stated): the AC50 is 21.4 µM (active). Regarding `Cc1cc(C)c(C)c(C)c1`, the call was inactive. Consider `CC(C)CC(O)Cc1ccccc1` (configuration not stated), for which the compound was classed as inactive. Still for that read-out and setting: with `C=C(C)C(=O)OCCOc1ccccc1` the entry was “inactive”; with `CCCOCCOCCOCCO`, “inactive”.

The record behind these values is PubChem BioAssay (EPA / NIEHS).
